Only some compounds are listed: those with a hit (about 19% of all), similar ones and a draw of the others.
HT1080NT lethal = kills 2HG-producing HT-1080-NT fibrosarcoma cells | HT-1080-NT fibrosarcoma viability, CellTiter-Glo ATP luminescence, 48 h | Potency, µM (highest dose often 46.1 µM), for the others: at the top dose activity, negative = less viability, actives largely listed as cytotoxic | 1.6% of 360,000 active;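 further: NT is the 2HG producing partner of a matched IDH1 knockdown line; potency means the concentration at half of the fitted maximal effect; 0% = DMSO-treated cells and -100% = media-only wells without cells; nearly all actives have a fitted effect of over 55% in size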
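750 cells/well, RPMI + 5% FBS; 2 h settle, compound pin-transfer, 48 h at 37 degrees C. CellTiter-Glo 10 min RT, luminescence. Normalized to DMSO and media-only wells.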
HT1080 IDH1KD tx = toxicity to HT-1080 IDH1 knockdown cells (counter line); HT-1080 IDH1 knockdown viability, ATP luminescence, 48 h; Potency, µM (titrated, usually from 46.1 µM), inactives show at the highest dose activity, negative = toxicity, hits mostly cytotoxic; 2% of 360,000 active;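 further: potency means the concentration at half of the fitted maximal effect; 0% = DMSO wells and -100% = cell-free medium wells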
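In this qHTS, HT-1080 cells depleted of IDH1 are exposed for 48 h at 37 °C to compound titrations. Toxicity is scored from CellTiter-Glo luminescence, with DMSO as full viability and medium alone as none.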
IL-1B inflam inh = blocks inflammasome-driven IL-1 beta release; 4.7% of 360,000 active; AID 743279; THP-1 LPS/ATP IL-1B secretion, AlphaLISA, 16 h; active compounds read low; activity change, % at 57.5 µM; in the data active means activity change below about -50%; inconclusive means mostly about -30% to -49%
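THP-1 cells pretreated 1 hr with compounds (up to 57.5 uM final), then stimulated with LPS (250 ng/mL final) plus ATP (1.25 mM final); secreted IL-1B measured by AlphaLISA after 16 hr, decreased signal indicating inhibition.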
DT40 TDP1 CPT = growth inhibition of DT40 Tdp1-/-;hTDP1 cells with camptothecin (screen for TDP1 inhibitors); chicken DT40 Tdp1-/-;hTDP1 cells + 20 nM CPT, ATP luminescence, 48 h; Potency, µM (titrated, usually from 46.2 µM), for the others: top-dose activity change, negative = growth inhibition, hits mostly inhibitors; 12% of 420,000 active; further: potency means the concentration at half of the fitted maximal effect; nearly all actives have a fitted effect of over 55% in size
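Chicken DT40 Tdp1-/- cells stably complemented with human TDP1 were seeded at 400 cells/well in medium containing 20 nM camptothecin, exposed to pin-transferred compounds, and grown at 37 °C for at least 48 hr. Viability was read as ATP luminescence.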
DT40 TDP1 no CPT = qHTS for Inhibitors of human tyrosyl-DNA phosphodiesterase 1 (TDP1): qHTS in cells in absence of CPT. AID 686978, 2013. 15% of 420,000 active. DT40 Tdp1-/- hTDP1 cells, no CPT, ATP luminescence, 48 h. Potency, µM (doses to about 46.2 µM), for the others: top-dose activity change, negative = growth inhibition, actives largely listed as inhibitors; further: potency means the concentration at half of the fitted maximal effect; nearly all actives have a fitted effect of over 55% in size
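No-CPT arm: Tdp1-/-;hTDP1 DT40 cells (400/well) plus compounds, incubated ≥48 hr at 37 °C. Readout CellTiter-Glo luminescence.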
* hit, by the source's call; ? = inconclusive; · = no result given; [ ] = dose if it differs, or a comment. Unless noted, the call rests on the fitted dose curve; in most records, active means well fitted curve in the direction sought with a large enough effect; inconclusive means small, poorly fitted or top-dose-only effect, or another doubt; inactive means no such curve, though single readings can be large; an effect the other way counts as inactive or inconclusive. Unless noted, on the % scale 0 is the no-effect control and ±100 the full control effect.

SMILES	HT1080NT lethal	HT1080 IDH1KD tx	IL-1B inflam inh	DT40 TDP1 CPT	DT40 TDP1 no CPT
O=C(CNC(=O)c1ccco1)N/N=C/c1ccc(O)cc1O	-14%	-14%	42	?	?
COc1cc(CNC(=O)C2CCCCN2S(=O)(=O)c2ccc(F)cc2)cc(OC)c1OC (configuration not stated)	·	·	·	?	12µM*
COc1cc(OC)cc(-c2c(C#Cc3ccsc3)c3cc(Br)ccc3n2C)c1	-19%	-1%	30	-24%	?
COC(=O)[C@@]1(Cc2ccc(OC)cc2)[C@H]2c3cc(C(=O)N4CCCC4)n(Cc4c(CO)[nH]cc(C)c4=O)c3C[C@H]2CN1C(=O)c1ccccc1	-2%	5%	6	?	?
Clc1ccccc1-c1nnc2sc(-c3ccc(Br)o3)nn12	1%	-10%	-52*	-27%	-23%
Cn1c(SCC(=O)NC2CC2)nnc1-c1ccccc1	7%	8%	24	-3%	-1%
O=C(O)/C(=C\c1ccc(-c2ccccc2[N+](=O)[O-])o1)c1ccccc1	-3%	-1%	19	-15%	-9%
CCc1nnc(NC(=O)CSc2nc3c([nH]c4ccccc43)c(=O)n2-c2cc(C)cc(C)c2)s1	·	·	·	?	16µM*
c1ccc(CN2CCN(C3=Nc4cccc5cccc3c45)CC2)cc1	-5%	-18%	-90*	?	?
CSc1ccc(CN2CCN(C(=O)c3ccc([N+](=O)[O-])cc3)CC2)cc1	-15%	?	-25	?	21µM*
CCC(C)Sc1nnc(NC(=O)C2CCN(C(=O)c3ccco3)CC2)s1 (configuration not stated)	-1%	-1%	18	0%	?
CCN(CC(=O)NCC1CCCO1)S(=O)(=O)c1ccc(Cl)cc1 (configuration not stated)	-4%	0%	23	2%	-1%
O=C(CN1CCN(c2ccccc2)CC1)Nc1ccccc1Cl	0%	-1%	1	?	-4%
CCN(CC(=O)NC(=O)NCc1ccco1)Cc1nc2ccccc2c(=O)[nH]1	-3%	-3%	7	4.6µM*	4.6µM*
COc1ccc2cc(CN(CC3CCCO3)C(=S)NCc3ccco3)c(=O)[nH]c2c1 (configuration not stated)	-9%	-11%	-2	-17%	?
O=C(CSc1nnc(-c2ccncc2)n1-c1ccccc1)N1CCN(c2ccc(Cl)cc2)CC1	10%	5%	14	?	18µM*
CCCC[n+]1c(-c2ccc(Cl)cc2Cl)csc1Nc1ccccc1	-12%	0%	-14	?	21µM*
CC1(C(=O)OCC(=O)N2c3ccccc3Sc3ccccc32)CC1(Cl)Cl (configuration not stated)	-2%	-2%	18	?	?
C(=C\c1ccccc1)/CN1CCN(c2ncnc3c2oc2ccccc23)CC1	?	?	-23	18µM*	18µM*
O=C(Nc1ccc(Cl)cc1C(F)(F)F)C(Sc1nnc(-c2cccs2)o1)c1ccccc1 (configuration not stated)	?	10µM*	-12	?	21µM*
COc1cc(-c2n[nH]c(=S)n2-c2ccc(C)cc2)cc(OC)c1OC	1%	-5%	-18	16µM*	-17%
COc1ccc(S(=O)(=O)N2CCCCC2)cc1NC(=O)c1ccc(CS(C)(=O)=O)cc1	-6%	-10%	-22	-6%	18µM*
Cc1ccccc1OCCn1cc(C(=S)N2CCCC2)c2ccccc21	-27%	-14%	-6	?	?
CCNC(=O)/C=C1\NC(C)(C)Cc2c1ccc1ccccc21	?	-3%[9.24 µM]	?	?	21µM*
COc1ccccc1N1CCN(C2CCCN(C(=O)CCC(C)=O)C2)CC1 (configuration not stated)	-1%	0%	6	-4%	17%
O=C(CCS(=O)(=O)c1nc(-c2cccs2)cc(C(F)(F)F)n1)Nc1cc(Br)ccc1O	·	·	·	0.65µM*	1.2µM*
CCN1CCN(S(=O)(=O)c2ccc(Oc3ccccc3OC)cc2)CC1	-11%	-14%	-16	-16%	23µM*
